Assay outcomes from PubChem.
SF1 inhibitor: SF-1 (human) inhibition; Q13285; CHO-K1 Gal4-SF-1 LBD luciferase reporter; inhibition, % at 10 µM; hit rate 0.55% among 65,000;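 active = inhibition above the mean inhibition of all tested compounds plus 3 SD, cut at about 48% in these data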
Each line names hits and unclear results; the compound was inactive in the other large screens. The sample as a whole holds a higher share of hits than the screen did.

Cn1ncnc2c(=O)n(C)c(=O)nc1-2	SF1 inhibitor 96
COC(=O)N(c1ccccc1)P1(=S)OCCO1	none
CCC(C)NC(=O)c1c(N)n(CCCOC)c2nc3ccccc3nc12 (stereo unspecified)	none
C=CCn1c(O)c(C(C)=Nc2ccc(C(=O)OCC)cc2)c(=O)[nH]c1=O	none
COC(=O)c1ccc(N2C(=O)CC(N3CCC(n4c(=O)[nH]c5ccccc54)CC3)C2=O)cc1 (stereo unspecified)	SF1 inhibitor 54
C=CCN1C(=O)NC(=O)C(Cc2ccc(OC)c(OC)c2)C1=O (stereo unspecified)	none
Cc1ccc2cc3cc(C(=O)N4CCC5(CC4)OCCO5)oc3nc2c1	none
CCCCn1c(O)c(C=NCCN2CCCCC2)c(=O)[nH]c1=O	none
O=P(CN1CCN(c2ccccc2)CC1)(N1CCCCC1)N1CCCCC1	none
O=C1C2CCN(CC2)[C@@H]1Cc1ccc2ccccc2c1O	none
COCCn1cc(C(=O)N2CCC3(CC2)OCCO3)c2c3ccccc3n(C)c2c1=O	none
C=CCOC(=O)C1=C(C)OC(N)=C(C#N)[C@@]12C(=O)N(CC(N)=O)c1ccccc12	none
CCCCn1c(O)c(C=NCCCN(CC)CC)c(=O)[nH]c1=O	none
CN1C(=O)C(C2(C#N)CCCCC2)C(=O)N(C)C1=O	none
CCC(=NCC1CCCO1)c1c(O)[nH]c(=O)[nH]c1=O (stereo unspecified)	none
CCOc1cc2[nH]c(=S)n(CCCC(=O)N3CCC4(CC3)OCCO4)c(=O)c2cc1OCC	none
C[C@@]1(CO)[C@H](O)CC[C@@]2(C)[C@H]1CC[C@H]1C[C@@H]3C[C@@]12CC[C@]3(O)CO	SF1 inhibitor 84
Cc1c2cnn(CC(=O)N3CCC4(CC3)OCCO4)c(=O)c2c(C)n1Cc1ccc(F)cc1	none
CCC(=NCCO)c1c(O)n(-c2ccccc2)c(=O)[nH]c1=O	none
CC(C(N)=O)N1CC(c2ccccc2)CC1=O (stereo unspecified)	none
CN1CCN(C(=O)COc2ccc(-c3nc4ccccc4s3)cc2)CC1	SF1 inhibitor 71
C/C(Cl)=C/CC1(CN2CCCC2=O)C(=O)NC(=O)NC1=O	none
Cc1c2ccncc2c(C)c2c1[nH]c1ccccc12	SF1 inhibitor 76
C[C@]12CCC(=O)C=C1CCC1C2CC[C@@]2(C)C1CC[C@@]2(O)CC#N (stereo partly specified)	none
COc1cccc(-c2cc(C(F)(F)F)n3nc(C(=O)N4CCC5(CC4)OCCO5)cc3n2)c1	none
